Laboratory results reported in PubChem BioAssay (NCATS).
Results filed as inconclusive are left out. Unmarked numbers belong to inactive results. The source made the active and inactive calls. The call rests on the fitted dose curve; in most records, active means well fitted activation curve with a large enough effect; inconclusive means small, poorly fitted or top-dose-only effect; inactive means no such curve, though single readings can be large or run the other way.

biological target: D(1A) dopamine receptor (Homo sapiens) (UniProt P21728); test: HTS Assay for Allosteric Agonists of the Human D1 Dopamine Receptor: Primary Screen for Potentiators (AID 488982); conditions: HEK293 T-REx D1 inducible cells, calcium flux, kinetic fluorescence; series mostly up to 8.37 µM; activity, positive = potentiation: at the top concentration; further: 0% is about no effect
Text: Dopamine receptors (DARs) are involved in the etiology and/or therapy of a number of neuropsychiatric and endocrine disorders. For instance, all receptor-based antiparkinsonian drugs work via stimulating the […] DAR subtype whereas all FDA-approved antipsychotic agents are antagonists of this receptor. […] There are three different types of allosteric modulators that we are seeking, two of which will stimulate or augment receptor signaling, allosteric agonists and potentiators, while the third, allosteric antagonists, will attenuate receptor signaling. The present primary screening assay measures compound agonism by tracking calcium flux in a […], inducible Hek293 Trex D1 cell line.
Freshly passaged cells are plated in 1536 well black, clear bottom plates at a density of 4000 cells/well in 3 ul of complete media containing 1x tetracycline inducer. After an overnight incubation at 30 C in 5% CO2, cells are loaded with 2 ul of the no wash Calcium Assay Kit (ABD Bioquest) and incubated at room temperature for 30 to 90 minutes. A 10 cycle (1 second/cycle) baseline measurement is taken and then the FDSS online 1536 pintool delivers 23 nl of compound library (as well as dopamine controls) to the plate. The plate is measured for kinetically at 1 cycle/sec for 180 seconds and is considered to be the agonist portion of the assay (eg, compounds which activate a positive calcium response during this portion are flagged as potential agonists). Following the 180 second read, 1 ul of an EC20 of dopamine is delivered by an onboard pipette head. Measurements are taken kinetically for an additional 180 seconds.

Chain of D(1A) dopamine receptor (Homo sapiens) (P21728 whole entry, looked up): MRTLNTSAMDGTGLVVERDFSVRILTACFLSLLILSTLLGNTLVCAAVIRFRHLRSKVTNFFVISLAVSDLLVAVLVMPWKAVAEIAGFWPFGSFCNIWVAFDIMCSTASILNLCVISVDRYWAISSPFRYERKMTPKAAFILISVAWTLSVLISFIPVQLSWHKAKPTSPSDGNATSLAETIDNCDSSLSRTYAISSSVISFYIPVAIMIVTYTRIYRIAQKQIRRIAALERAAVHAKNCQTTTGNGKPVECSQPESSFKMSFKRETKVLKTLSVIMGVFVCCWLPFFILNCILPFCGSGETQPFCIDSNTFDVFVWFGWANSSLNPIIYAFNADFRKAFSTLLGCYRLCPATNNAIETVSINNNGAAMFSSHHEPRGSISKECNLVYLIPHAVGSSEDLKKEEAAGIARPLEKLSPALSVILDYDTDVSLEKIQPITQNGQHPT

SMILES | activity, positive = potentiation [%] | outcome
CC1(C)CCC2=C(O1)c1ccccc1C(=O)C2=O | 22.7 | 
COc1cccc(-c2cc(=O)c3ccccc3o2)c1N | 4.57 | 
O=C1NCC2(CCN(CCc3ccccc3)CC2)O1 | 20.7 | 
O=c1cc(-c2ccc(O)cc2)oc2cc(O)cc(O)c12 | -4.68 | 
CC(=O)c1ccc(S(=O)(=O)NC(=O)NC2CCCCC2)cc1 | -17.7 | 
Clc1ccc(C(c2ccc(Cl)cc2)n2cc[n+](CC(OCc3ccc(Cl)cc3Cl)c3ccc(Cl)cc3Cl)c2)cc1 (stereo unspecified) | -12.8 | 
NC(N)=Nc1nc(CSCC/C(N)=N/S(N)(=O)=O)cs1 | 28.4 | 
O=C(NCCN1CCOCC1)c1ccc(Cl)cc1 | -21.3 | 
NCCS | -11.7 | 
CCCCCN(C)CCC(O)(P(=O)(O)O)P(=O)(O)O | 26.9 | 
CC(=O)CCCCn1c(=O)c2c(ncn2C)n(C)c1=O | 15.6 | 
CC(C)OC(=O)C(C)(C)Oc1ccc(C(=O)c2ccc(Cl)cc2)cc1 | 34.8 | 
CN(C)CCC(c1ccccc1)c1ccccn1 (stereo unspecified) | 23.6 | 
C[N+](C)(C)CCCCCC[N+](C)(C)C |  | inactive
COC(=O)[C@@H]1[C@H]2C[C@H]3c4[nH]c5ccccc5c4CCN3C[C@@H]2CC[C@@H]1O | -109 | 
O=C(O)CCc1nc(-c2ccccc2)c(-c2ccccc2)o1 | -2.08 | 

SMILES | activity, positive = potentiation [%] | outcome
CCCNC(=O)NS(=O)(=O)c1ccc(Cl)cc1 | 5.49 | 
O=C1NC(=O)C(c2ccccc2)(c2ccccc2)N1 | 24.5 | 
CCN(CC)CCOC(=O)c1ccc(N)cc1 | 65.5 | 
CCN1CCC[C@H]1CNC(=O)c1cc(S(N)(=O)=O)ccc1OC | -39.8 | 
CC(C)NCC(O)COc1cccc2[nH]ccc12 (stereo unspecified) | -17.9 | 
CCN(CC)CCNC(=O)c1ccc(N)cc1 | -14.9 | 
CCn1cc(C(=O)O)c(=O)c2ccc(C)nc21 | -13.9 | 
Clc1ccc(Cn2c(CN3CCCC3)nc3ccccc32)cc1 | 17.9 | 
CCN(CC)C(=O)c1ccc(O)c(OC)c1 | 33.9 | 
COc1ccccc1N1CCN(CCCNc2cc(=O)n(C)c(=O)n2C)CC1 | -6.34 | 
Cc1cccc(C)c1OCC(C)N (stereo unspecified) | -15.7 | 
C[N+](C)(C)CC(=O)O | -29.4 | 
O=c1c(-c2ccc(O)cc2)coc2cc(O)ccc12 | -36.1 | 
CC(C)(C)c1ccc(C(O)CCCN2CCC(C(O)(c3ccccc3)c3ccccc3)CC2)cc1 (stereo unspecified) | -49.2 | 
COc1ccc(Cc2nccc3cc(OC)c(OC)cc23)cc1OC | -10.6 | 
